# Screening results from PubChem BioAssay.
# KB-3-1 cytotox = kills parental KB-3-1 adenocarcinoma cells; Potency, µM (series often up to 46.1 µM), hits mostly cytotoxic; AID 1347075; KB-3-1 viability, CellTiter-Glo ATP luminescence, 72 h; 1.4% of 400,000 active; note: % is set by controls: 0 for no effect and ±100 for the full control effect; nearly all actives have a fitted effect of over 60% in size
#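 Here the drug-naive KB-3-1 line serves as comparator for MDR sub-line selectivity; cells received compound titrations, 72 h at 37 °C, then CellTiter-Glo readout.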
# TSG101-PTAP inh = blocks PTAP/TSG101 interaction to inhibit HIV-1 budding | Q99816 | Fluorescence polarization, FITC-PTAP peptide / Tsg101 binding | Potency, µM (top dose mostly 115 µM), without a hit: top-dose activity change, negative = inhibition, actives largely listed as inhibitors | 340,000 tested, under 10 active | AID 493005; active = well fitted inhibition curve with a large enough effect in the main read-out, with a control signal flat, not every such curve was filed as active; inconclusive = small, poorly fitted or top-dose-only effect, or effect the other way, or a change in a side signal; inactive = no such curve, though single readings can be large or run the other way; note: % of control where 0% means no effect
# Target sequence (Q99816 whole entry, looked up): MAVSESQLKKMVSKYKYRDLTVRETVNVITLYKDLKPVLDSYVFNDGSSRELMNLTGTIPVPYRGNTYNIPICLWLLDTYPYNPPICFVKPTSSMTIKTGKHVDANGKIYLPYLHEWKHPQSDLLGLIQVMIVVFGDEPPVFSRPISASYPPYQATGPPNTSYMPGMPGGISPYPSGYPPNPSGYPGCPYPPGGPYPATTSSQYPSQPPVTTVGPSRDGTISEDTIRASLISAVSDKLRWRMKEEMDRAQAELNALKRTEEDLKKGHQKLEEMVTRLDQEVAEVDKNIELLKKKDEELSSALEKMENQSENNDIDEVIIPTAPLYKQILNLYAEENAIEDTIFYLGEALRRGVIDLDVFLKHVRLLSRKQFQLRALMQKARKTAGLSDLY
#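 Steps: Tsg101 binding domain dispensed (10 uM final), compounds pinned in DMSO, FITC-labeled PTAP-motif peptide added (50 nM final); after 20 min binding at room temperature, polarization measured.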
# KB-V1 cytotox = kills drug-selected multidrug resistant KB-V1 cells; Potency, µM (series often up to 46.1 µM), usual class: cytotoxic; 3.4% of 400,000 active; KB-V1 MDR cells viability, CellTiter-Glo, 72 h; note: % is set by controls: 0 for no effect and ±100 for the full control effect; nearly all actives have a fitted effect of over 60% in size
#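 Potencies derive from concentration-effect curves fitted to normalized luminescence (CellTiter-Glo) of KB-V1 cells treated for 72 h at 37 degrees C in phenol-red-free DMEM containing 10% FBS.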
# PINK1 expr mod = PINK1 expression modulation; PINK1 immunofluorescence, high-content cytometry, 24 h; Potency, µM (top dose mostly 76.6 µM), inactives show at the top dose activation (PINK1 increase), actives largely listed as activators; 0.2% of 410,000 active; active = well fitted activation curve with a large enough effect; inconclusive = small, poorly fitted or top-dose-only effect; cell line not stated here; note: % of control where 0% means no effect; nearly all actives have a fitted effect of over 65% in size
#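 Readout is PINK1 immunofluorescence, quantified alongside mitochondrial, cell and nuclear markers by laser-scanning microplate cytometry. Cells from a stable line were exposed to compound titrations (5 concentrations) for 24 hours, with CCCP controls.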
# MCF10A rerep = induces DNA re-replication in MCF 10a normal breast cells; 2.9% of 350,000 active; MCF 10A DNA re-replication, Hoechst nuclear intensity, 48 h; Potency, µM (highest dose often 46.1 µM), for the others: at the highest dose activity, positive = re-replication, actives largely listed as activators; note: % of control where 0% means no effect; nearly all actives have a fitted effect of over 50% in size
# SW480 rereplic = inducers of DNA re-replication in SW480 colon cancer cells; SW480 DNA re-replication, Hoechst DNA content imaging, 48 h; Potency, µM (top dose mostly 46.1 µM), inactives show at the top dose re-replication activation, most hits filed as activators; 1.8% of 340,000 active; AID 624297; note: % of control where 0% means no effect; nearly all actives have a fitted effect of over 55% in size
#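 Treated cells incubate 48 hr (37 C, 5% CO2), are stained 40 min with Hoechst, and nuclear fluorescence is enumerated; a rise in nuclei with high DNA signal marks re-replication.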
# * marks the source's active call; other numbers are inactive results; i = inactive; ? = inconclusive; / = not tested or not shown; [ ] = another dose, or the depositor's remark. Only some compounds are listed: those with a hit (about 6.8% of all), similar ones and a draw of the others. Unless noted, calls come from the whole dose curve; as a rule, active = well fitted curve in the direction sought with a large enough effect; inconclusive = small, poorly fitted or top-dose-only effect, or another doubt; inactive = no such curve, though single readings can be large; an effect the other way counts as inactive or inconclusive. Potency is the fitted concentration of half-maximal effect.
SMILES,KB-3-1 cytotox,TSG101-PTAP inh,KB-V1 cytotox,PINK1 expr mod,MCF10A rerep,SW480 rereplic
O=C(c1csc(Nc2cccc3ccccc23)n1)N1CCCC1,i,1%,i,1%,3%,1%
CC(C)=C1C2CCC1C1C(=O)N(NC(=O)COc3ccc(Cl)c(C)c3)C(=O)C21 (stereo not drawn),i,-7%,i,-1%,13%,20%
COc1ccc(NC(=O)CC(c2ccc(F)cc2)c2ccc(OC(C)C)cc2)cc1 (stereo not drawn),i,-2%,?,5%,18µM*,3%
O=S(=O)(c1ccc(S(=O)(=O)N(Cc2cccs2)CC2CCCO2)cc1)N1CCCCC1 (stereo not drawn),i,-5%,7.3µM*,0%[38.3 µM],?,-2%
CN(CC(=O)Nc1cccc(S(=O)(=O)N2CCCC2)c1)CC(=O)Nc1ccc(F)c(F)c1F,i,-8%,21µM*,-3%,0%,2%
C/C(=N/NC(=O)c1ccccn1)c1ccco1,?,-8%,21µM*,0%[38.3 µM],5%,2%
CCn1c2c(c(=O)n3ncc(C(=O)N4CCN(c5ccc(C(C)=O)cc5)CC4)c13)CN(Cc1ccc(OC)cc1)CC2,21µM*,/,i,1%,/,/
COc1ccc(NC(=O)C2(C)Cc3c(-c4ccc5c(c4)OCO5)ccnc3O2)cc1 (stereo not drawn),16µM*,/,?,3%,/,/
COCCn1c(C)cc(C2=NNC(=NC3CC3)SC2)c1C,i,-7%,?,0%,?,-6%
COc1cc(Cl)c(NC(=O)CN2C(=O)c3cccnc3Sc3ccccc32)c(OC)c1,/,/,/,2%,/,/
COc1ccc(-c2ccc(CCC(=O)O)n2CC(C)C)cc1,?,-2%,i,?,?,9.2µM*
COc1ccc(CCNC(=O)c2ccc3c(c2)N=C(C)c2cc(C)ccc2S3)cc1OC,i,/,i,1%,/,/
COC(=O)Cc1c(C)c2ccc3c(c2oc1=O)CN(Cc1ccccc1OC)CO3,i,/,i,-1%,/,/
CNC(=O)NC(=O)CSc1ccc(S(=O)(=O)N(C)C2CCCCC2)cn1,i,-2%,?,0%,15%,0%
Cc1cc(N2C(=O)C(O)=C(C(=O)c3ccc(C)o3)C2c2cccs2)no1 (stereo not drawn),?,-2%,5.2µM*,-1%,7%,?
COc1ccc(OC)c2sc(NC(=O)c3ccc(S(=O)(=O)N4CCCC4)cc3)nc12,i,/,i,-3%,/,/
COc1ccccc1-c1nn2c(-c3cc(C)[nH]n3)nnc2s1,i,/,i,0%,/,/
CCc1nc2n[nH]c(N)c2c2c1CCCC2,i,-4%,i,0%,3%,-1%
Cc1ccc(SCCNC(=O)c2ccc(C)c([N+](=O)[O-])c2)cc1,i,-7%,23µM*,0%,18%,-45%
COc1cccc(N2CCN(C(=O)c3cc4cc5cc(C)ccc5nc4s3)CC2)c1,i,/,i,5%,/,/
COc1cc2oc3cc(C#Cc4ccc(N)cc4)ccc3c(=O)c2cc1OC,i,3%,i,17%,9.2µM*,9.2µM*
Cc1ccc(S(=O)(=O)NC(=NC(C)C(=O)O)c2ccccc2)cc1 (stereo not drawn),i,-4%,i,-1%,-5%,-2%[9.22 µM]
CC(C)CCn1cnc2c(NCc3ccccc3)ncnc21,i,-3%,16µM*,2%[38.3 µM],0%,-3%
COc1ccc(-c2nn(C)c3sc(C(=O)Nc4cccc(F)c4)cc23)cc1OC,i,/,?,1%,/,/
Cc1cc(=O)oc2c(CN3CCCCC3)c(O)ccc12,i,-2%,i,3%,-9%,6%
CC(C)C(=O)NC(NC(=S)Nc1cccc2cccnc12)C(Cl)(Cl)Cl (stereo not drawn),i,-5%,23µM*,-1%,6%,2%
Cc1c(C(=O)NCc2ccc(N(C)C)cc2)oc2c1-c1nn(Cc3cccc(Cl)c3)cc1CC2,/,/,/,5%,/,/
